PubChem BioAssay AID1159580 (chemical genetic matrix, 2015)
In all, about 5,500 compounds went through this assay and about 2,000 (36%) were called active. Roughly 18% stayed inconclusive and do not appear here. Rule as the data show it: active = normalized growth mostly below about 0.91 (no sharp cut-off); inconclusive = no clear call, values can overlap the other calls; inactive = mostly above about 0.92. The list shows a part of the results.

Assay: chemical genetic growth profiling, strain panel (AID 1159580);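 also: tested at 20 µM; growth read once vehicle control cultures reached saturation at 30 °C; 1 = growth at the plate median or of vehicle wells; lower values mean less growth of the strain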
Settings: growth OD

Measured: normalized growth

CCC[C@@H]1C[C@@H](C(=O)N[C@H]([C@H]2O[C@H](SC)[C@H](O)[C@@H](O)[C@H]2O)[C@H](C)O)N(C)C1
inactive: S. cerevisiae deletion strains, locus YJR066W, strain TOR1, stronger effect = lower value 0.967 | S. cerevisiae deletion strains, locus YJR075W, strain HOC1, stronger effect = lower value 0.993 | S. cerevisiae deletion strains, locus YKL009W, strain mrt4, stronger effect = lower value 0.974 | S. cerevisiae deletion strains, locus YKL068W, stronger effect = lower value 0.991 | S. cerevisiae deletion strains, locus YKL085W, strain MDH1 (second series), stronger effect = lower value 0.984 | S. cerevisiae deletion strains, locus YKL085W, strain MDH1, stronger effect = lower value 0.984 | S. cerevisiae deletion strains, locus YKL160W, strain elf1, stronger effect = lower value 0.964 | S. cerevisiae deletion strains, locus YKL190W, strain CNB1, stronger effect = lower value 1.01 | S. cerevisiae deletion strains, locus YKR001C, strain vps1, stronger effect = lower value 0.996 | S. cerevisiae deletion strains, locus YKR026C, strain gcn3, stronger effect = lower value 0.979 | S. cerevisiae deletion strains, locus YKR091W, strain srl3, stronger effect = lower value 0.987 | S. cerevisiae deletion strains, locus YLL001W, strain dnm1, stronger effect = lower value 0.951 | S. cerevisiae deletion strains, locus YLL026W, stronger effect = lower value 0.962 | S. cerevisiae deletion strains, locus YLL041C, strain sdh2, stronger effect = lower value 0.982 | S. cerevisiae deletion strains, locus YLR027C, strain aat2, stronger effect = lower value 0.97 | S. cerevisiae deletion strains, locus YLR039C, strain RIC1, stronger effect = lower value 0.973 | S. cerevisiae deletion strains, locus YLR058C, strain SHM2, stronger effect = lower value 0.977 | S. cerevisiae deletion strains, locus YLR102C, strain apc9, stronger effect = lower value 0.992 | S. cerevisiae deletion strains, locus YLR113W, strain HOG1, stronger effect = lower value 1.03 | S. cerevisiae deletion strains, locus YLR221C, strain rsa3, stronger effect = lower value 1.03 | S. cerevisiae deletion strains, locus YLR258W, strain gsy2, stronger effect = lower value 1 | S. cerevisiae deletion strains, locus YLR262C, strain YPT6 (second series), stronger effect = lower value 0.965 | S. cerevisiae deletion strains, locus YLR262C, strain YPT6, stronger effect = lower value 1.02 | S. cerevisiae deletion strains, locus YLR268W, strain sec22, stronger effect = lower value 1.01 | S. cerevisiae deletion strains, locus YLR320W, strain mms22, stronger effect = lower value 1.02 | S. cerevisiae deletion strains, locus YLR330W, strain CHS5, stronger effect = lower value 0.986 | S. cerevisiae deletion strains, locus YLR342W, strain FKS1 (second series), stronger effect = lower value 1 | S. cerevisiae deletion strains, locus YLR342W, strain FKS1, stronger effect = lower value 0.966 | S. cerevisiae deletion strains, locus YLR357W, strain rsc2, stronger effect = lower value 1 | S. cerevisiae deletion strains, locus YLR370C, strain arc18, stronger effect = lower value 0.972 | S. cerevisiae deletion strains, locus YLR371W, strain rom2, stronger effect = lower value 0.992 | S. cerevisiae deletion strains, locus YLR384C, strain iki3, stronger effect = lower value 0.97 | S. cerevisiae deletion strains, locus YLR418C, strain cdc73, stronger effect = lower value 0.975 | S. cerevisiae deletion strains, locus YML016C, strain PPZ1, stronger effect = lower value 0.989 | S. cerevisiae deletion strains, locus YML032C, strain rad52, stronger effect = lower value 1 | S. cerevisiae deletion strains, locus YML120C, strain ndi1, stronger effect = lower value 0.95 | S. cerevisiae deletion strains, locus YML124C, strain tub3, stronger effect = lower value 0.998 | S. cerevisiae deletion strains, locus YMR058W, strain fet3, stronger effect = lower value 0.975 | S. cerevisiae deletion strains, locus YMR078C, strain ctf18, stronger effect = lower value 0.986 | S. cerevisiae deletion strains, locus YMR125W, strain sto1, stronger effect = lower value 0.992 | S. cerevisiae deletion strains, locus YMR129W, stronger effect = lower value 0.991 | S. cerevisiae deletion strains, locus YMR205C, strain PFK2, stronger effect = lower value 0.99 | S. cerevisiae deletion strains, locus YMR223W, strain ubp8, stronger effect = lower value 0.962 | S. cerevisiae deletion strains, locus YMR231W, strain pep5, stronger effect = lower value 0.996 | S. cerevisiae deletion strains, locus YMR263W, strain SAP30, stronger effect = lower value 0.996 | S. cerevisiae deletion strains, locus YMR307W, strain GAS1, stronger effect = lower value 1 | S. cerevisiae deletion strains, locus YNL067W, strain RPL9B, stronger effect = lower value 1.01 | S. cerevisiae deletion strains, locus YNL071W, strain lat1, stronger effect = lower value 0.986 | S. cerevisiae deletion strains, locus YNL183C, strain NPR1, stronger effect = lower value 0.968 | S. cerevisiae deletion strains, locus YNL209W, strain ssb2, stronger effect = lower value 0.993 | S. cerevisiae deletion strains, locus YNL233W, strain BNI4, stronger effect = lower value 0.984 | S. cerevisiae deletion strains, locus YNL248C, strain rpa49, stronger effect = lower value 1.02 | S. cerevisiae deletion strains, locus YNL250W, strain rad50, stronger effect = lower value 0.979 | S. cerevisiae deletion strains, locus YNL271C, strain bni1, stronger effect = lower value 0.985 | S. cerevisiae deletion strains, locus YNL298W, strain CLA4, stronger effect = lower value 0.989 | S. cerevisiae deletion strains, locus YNL307C, strain MCK1, stronger effect = lower value 0.993 | S. cerevisiae deletion strains, locus YNL322C, strain KRE1 (second series), stronger effect = lower value 0.987 | S. cerevisiae deletion strains, locus YNL322C, strain KRE1, stronger effect = lower value 0.993 | S. cerevisiae deletion strains, locus YNR049C, strain mso1, stronger effect = lower value 0.977 | S. cerevisiae deletion strains, locus YNR052C, strain pop2, stronger effect = lower value 0.987 | S. cerevisiae deletion strains, locus YOL012C, strain htz1 0.745 | S. cerevisiae deletion strains, locus YOL147C, strain pex11, stronger effect = lower value 0.985 | S. cerevisiae deletion strains, locus YOR001W, strain rrp6, stronger effect = lower value 0.947 | S. cerevisiae deletion strains, locus YOR061W, strain CKA2, stronger effect = lower value 0.998 | S. cerevisiae deletion strains, locus YOR069W, strain VPS5, stronger effect = lower value 0.99 | S. cerevisiae deletion strains, locus YOR070C, strain gyp1, stronger effect = lower value 0.993 | S. cerevisiae deletion strains, locus YOR080W, strain dia2, stronger effect = lower value 0.971 | S. cerevisiae deletion strains, locus YOR083W, strain WHI5, stronger effect = lower value 0.966 | S. cerevisiae deletion strains, locus YOR106W, strain vam3, stronger effect = lower value 0.951 | S. cerevisiae deletion strains, locus YOR136W, strain idh2, stronger effect = lower value 0.984 | S. cerevisiae deletion strains, locus YOR144C, strain elg1, stronger effect = lower value 0.985 | S. cerevisiae deletion strains, locus YOR184W, strain ser1, stronger effect = lower value 0.978 | S. cerevisiae deletion strains, locus YOR231W, strain MKK1, stronger effect = lower value 1.04 | S. cerevisiae deletion strains, locus YOR265W, strain rbl2, stronger effect = lower value 0.983 | S. cerevisiae deletion strains, locus YOR270C, strain vph1, stronger effect = lower value 0.948 | S. cerevisiae deletion strains, locus YOR290C, strain snf2, stronger effect = lower value 1 | S. cerevisiae deletion strains, locus YOR316C, strain cot1, stronger effect = lower value 0.992 | S. cerevisiae deletion strains, locus YPL051W, strain arl3, stronger effect = lower value 1 | S. cerevisiae deletion strains, locus YPL078C, strain atp4, stronger effect = lower value 0.928 | S. cerevisiae deletion strains, locus YPL106C, strain sse1, stronger effect = lower value 0.94 | S. cerevisiae deletion strains, locus YPL240C, strain hsp82, stronger effect = lower value 0.981 | S. cerevisiae deletion strains, locus YPL241C, strain CIN2, stronger effect = lower value 0.998 | S. cerevisiae deletion strains, locus YPL256C, strain CLN2, stronger effect = lower value 1.03 | S. cerevisiae deletion strains, locus YPR119W, strain clb2, stronger effect = lower value 0.997 | S. cerevisiae deletion strains, locus YPR141C, strain kar3, stronger effect = lower value 0.985 | S. cerevisiae deletion strains, locus YPR163C, strain tif3, stronger effect = lower value 0.987 | S. cerevisiae deletion strains, locus YPR167C, strain met16, stronger effect = lower value 0.993 | S. cerevisiae deletion strains, strain wtn01, stronger effect = lower value 0.98 | S. cerevisiae strains, strain wild type, stronger effect = lower value 1.01
